Laboratory results taken from PubChem BioAssay (NCI).
Compounds without any hit were thinned out: in the full panel of roughly 83,000, 20% have a hit.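 Negative percent growth values reflect cell death: -40 means 40% of the cells present at the start died, and -100 means all died.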 Unmarked numbers belong to inactive results. The source made the active and inactive calls. How the source made its calls: active means growth percent below 10; inactive means the rest.

Key:
Assay in all cases: NCI-60 one-dose screen, 48 h (100 = growth as untreated, 0 = no growth, -100 = all killed)
Conditions in all cases: 10 µM unless noted
HCT-15 colon = tested on: HCT-15 colon
HT29 colon = tested on: HT29 colon
SNB-75 CNS = tested on: SNB-75 CNS
SNB-19 CNS = tested on: SNB-19 CNS
U251 CNS = tested on: U251 CNS
PC-3 prostate = tested on: PC-3 prostate
LOX IMVI melanoma = tested on: LOX IMVI melanoma
SK-MEL-2 melanoma = tested on: SK-MEL-2 melanoma
EKVX NSCLC = tested on: EKVX NSCLC
UO-31 renal = tested on: UO-31 renal
TK-10 renal = tested on: TK-10 renal
ACHN renal = tested on: ACHN renal
CAKI-1 renal = tested on: CAKI-1 renal
A498 renal = tested on: A498 renal
CCRF-CEM leukemia = tested on: CCRF-CEM leukemia
MOLT-4 leukemia = tested on: MOLT-4 leukemia
UACC-62 melanoma = tested on: UACC-62 melanoma
SK-MEL-28 melanoma = tested on: SK-MEL-28 melanoma

SMILES	growth (HCT-15 colon)	growth (HT29 colon)	growth (SNB-75 CNS)	growth (SNB-19 CNS)	growth (U251 CNS)	growth (PC-3 prostate)	growth (LOX IMVI melanoma)	growth (SK-MEL-2 melanoma)	growth (EKVX NSCLC)	growth (UO-31 renal)	growth (TK-10 renal)	growth (ACHN renal)	growth (CAKI-1 renal)	growth (A498 renal)	growth (CCRF-CEM leukemia)	growth (MOLT-4 leukemia)	growth (UACC-62 melanoma) [%]	growth (SK-MEL-28 melanoma) [%]
COc1ccc(CN2c3ccccc3Sc3ccccc32)c(C(F)(F)F)c1	37.3%	2.45% (active)	7.8% (active)	32.7%	20.6%	26.9%	54.7%	3.52% (active)	49.9%	45.6%	65.5%	48.7%	32.5%	4.16% (active)	10.5%	24%		
COc1cc(-c2nc(C(=O)NCC(=O)NO)nn2-c2ccc(Cl)cc2)cc(OC)c1OC	101%	96.4%	87.7%	100%	96.1%	87.9%	95.9%	95.4%	103%	83.5%	96.9%	98.9%	89.3%	110%	107%	97.4%		
C=C1C(=O)O[C@H]2[C@H]1CC/C(C=Nc1ccc(C(F)(F)F)cc1N)=C\CC[C@@]1(C)O[C@@H]21	2.23% (active)	1.96% (active)	41.1%	44%	14.6%	14.2%	-48.9% (active)	-18.3% (active)	31.2%	30.3%	1.36% (active)	-38% (active)	15.5%	46.8%	-5.78% (active)	-3.3% (active)		
COc1ccccc1Nc1nc(-c2cc3cccc(C(F)(F)F)c3oc2=O)cs1	16%	3.1% (active)	15%	26.7%	9.97% (active)	21.2%	17.3%	26.8%	36.1%	52%	67.9%	24.6%	9.18% (active)	-9.67% (active)	7.96% (active)	14.9%		
c1ccc2[nH]c(-c3ccc(Nc4nc(N5CCCC5)nc5[nH]ncc45)cc3)nc2c1	-36.2% (active)	-49.1% (active)	-79.2% (active)	15.5%	-66.1% (active)	0.946% (active)	-84.4% (active)	-48.1% (active)	-8.31% (active)	-27.1% (active)	-6.9% (active)	-58.3% (active)	-22.3% (active)	94.5%	-29.7% (active)	-44.1% (active)		
COc1ccc2c(c1)CC/C(=C\c1cncc(Br)c1)C2=O	94.7%	79.7%	120%	90.7%	85.9%	92.7%	88.3%	95.1%		96.5%	85%	84.9%	86.6%	96.5%	13.5%	83.5%		
CCOC(=O)c1sc(Nc2ccc(Cl)cc2)nc1C	13.1%	4.65% (active)	-11.2% (active)	37%	13.5%	14.2%	9.91% (active)	-0.883% (active)		-9.64% (active)	26.5%	14.3%	10.4%	-32.9% (active)	17.8%	10.7%		
CC(=O)OC[C@H]1O[C@H](OC(C)=O)[C@H](NC(=O)/C=C/CCl)[C@@H](OC(C)=O)[C@@H]1OC(C)=O	99.1%	54.3%	71.3%	86.8%	45.1%	70.4%	68.8%	66.6%	94.9%	103%	75%	77.1%	101%	104%	24.6%	81.9%		
COc1ccc(Nc2cc(C)nc(N3CCN(c4ccnc5cc(Cl)ccc45)CC3)n2)cc1	14.8%	9.85% (active)	42.7%	48.1%	37.6%	33%		48%		-0.534% (active)	46.8%	41.5%	35.1%	-1.56% (active)	16%	11.1%	17.7	59.9
COc1cccc(-c2nc(SCC(=O)Nc3ccc(C(=O)/C=C/c4ccc(OC)c(OC)c4)cc3)[nH]c(=O)c2C#N)c1	83.6%	102%	71.8%	76.3%	85.3%	100%	81.4%	96.6%	87.7%	79.3%	109%	86.6%	88.4%	97.2%	90%	74.8%		
COc1cc2c(cc1O)CC[C@@H]1[C@@H]2CC[C@]2(C)[C@@H](OCCCN(C)C)CC[C@@H]12	-54.6% (active)	-90.8% (active)	-65.4% (active)	-20.6% (active)	-74.2% (active)	-18.6% (active)	-91.5% (active)	-85.9% (active)		-79.6% (active)	-6.67% (active)		10.9%	-53.6% (active)	-7.19% (active)	-21.1% (active)		
COc1cc2c(cc1O)CC[C@@H]1[C@@H]2CC[C@]2(C)[C@@H](OCCN(C)C)CC[C@@H]12	34%	3.38% (active)	17.8%	52.4%	27.4%	45.4%	52.5%	25.8%	65.2%	72.3%	85.1%	57.9%	75.3%	40.3%	10.3%	33.9%		
OCCN1CCN(c2nc(Nc3ccc(-c4nc5ccccc5[nH]4)cc3)c3cn[nH]c3n2)CC1	-78.9% (active)	-91.4% (active)	-96.6% (active)	-76.7% (active)	-99.7% (active)	-76.1% (active)	-89.2% (active)	-83.6% (active)	-80.4% (active)	-89.4% (active)	-97.2% (active)	-85.3% (active)	-97.3% (active)	-78.8% (active)	-73.9% (active)	-79.6% (active)		
NCCNc1nc(Nc2ccc(-c3nc4ccccc4[nH]3)cc2)c2cn[nH]c2n1	101%	62.7%	71.7%	66.5%	-55.4% (active)	74%	-17.8% (active)	75%	88.9%	76.7%	105%		91.5%	115%	-3.49% (active)	8.24% (active)		
O=C1/C(=C/c2ccc(OCCCOc3ccc(Cl)cc3)cc2)N=C2SCCCN12	63.2%	76%	84.5%	78.5%	69.6%	45.5%	68.3%	98.4%	47.6%	70.9%	72.7%	74.5%	71.6%	96.5%	69.5%	62.1%		
CCOc1ccc(-n2nc(C(=O)Nc3ccccc3)nc2-c2cc(OC)c(OC)c(OC)c2)cc1	35.4%	13%	35.1%	55.8%	36.1%	44.9%	55.8%	37.7%	53.2%	37.7%	72.4%	62.8%	51.6%	10.3%	50.8%	42.9%		
COc1ccc2c(c1)C(=O)/C(=C/c1cccnc1)CC2	92.8%	92.5%	91.6%	88.7%	86.7%	101%	88.5%	97.7%	96.5%	92.3%	97.7%	88.5%	90.8%	100%	68%	82.4%		
COc1cccc2c1C(=O)c1c(O)c3c(c(O)c1C2=O)C[C@](O)(C(=O)CO)C[C@H]3O[C@@H]1C[C@@H](NC(=O)CCCCCN(C)C2(c3ccc(F)cc3)CC3CCC2C3)[C@H](O)[C@@H](C)O1 (stereo partly drawn)	0.779% (active)	-55.5% (active)	41.3%	10.4%	-100% (active)	-82.7% (active)	-90.5% (active)	73.5%	33.9%	62.8%	68.7%	-77.4% (active)	52.6%	54.6%	-22.2% (active)	-27.7% (active)		
